The text below walks through data of PMC7862700, “An all-to-all approach to the identification of sequence-specific readers for epigenetic DNA modifications on cytosine”.

Common to all, as to experiment: DAPPL (digital affinity profiling via proximity ligation, sequencing); 10 mM Tris-HCl pH 7.5, 50 mM NaCl, 1 mM DTT, 4% glycerol, room temperature, 30 min; GST-TFs on glutathione beads, 16-mer random dsDNA library, 0.1% formaldehyde crosslink after washing; high values mean tight binding
The target in experiment [1] is T1, FLI1 (Homo sapiens, UniProt Q01543 1-452).
T1 sequence: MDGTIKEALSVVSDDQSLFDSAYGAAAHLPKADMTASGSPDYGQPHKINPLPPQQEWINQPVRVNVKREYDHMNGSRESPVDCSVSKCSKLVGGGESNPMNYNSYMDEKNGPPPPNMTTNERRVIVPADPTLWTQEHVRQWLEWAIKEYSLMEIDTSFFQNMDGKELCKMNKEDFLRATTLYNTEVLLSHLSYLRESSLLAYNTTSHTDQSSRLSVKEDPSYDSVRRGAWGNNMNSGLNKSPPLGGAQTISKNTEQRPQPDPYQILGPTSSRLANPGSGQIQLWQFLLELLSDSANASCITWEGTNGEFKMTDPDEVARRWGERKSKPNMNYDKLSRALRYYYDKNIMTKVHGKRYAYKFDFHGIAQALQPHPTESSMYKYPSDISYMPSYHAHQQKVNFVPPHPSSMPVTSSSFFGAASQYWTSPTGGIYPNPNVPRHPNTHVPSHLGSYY
As to conditions: protein: recombinant; tags: N-terminal GST; dsDNA, one strand shown. Summed up: (§1)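 Pools were built from human transcription factors expressed in yeast as GST fusions, captured on glutathione beads and DNA-barcoded, along with a tag-only sample. Incubation with 200 nmole of a 16-mer random double-stranded DNA library lasted 30 min at room temperature in Tris/NaCl/DTT/glycerol buffer, and was followed by washing, 0.1% formaldehyde crosslinking, proximity ligation, PCR amplification and Illumina NextSeq500 sequencing. Binding signal is the quotient of each hexamer's read frequency for a factor and its frequency for the tag-only sample.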

Experiment [2] addresses T2, ELK1 (Homo sapiens, UniProt P19419 1-428).
T2 sequence: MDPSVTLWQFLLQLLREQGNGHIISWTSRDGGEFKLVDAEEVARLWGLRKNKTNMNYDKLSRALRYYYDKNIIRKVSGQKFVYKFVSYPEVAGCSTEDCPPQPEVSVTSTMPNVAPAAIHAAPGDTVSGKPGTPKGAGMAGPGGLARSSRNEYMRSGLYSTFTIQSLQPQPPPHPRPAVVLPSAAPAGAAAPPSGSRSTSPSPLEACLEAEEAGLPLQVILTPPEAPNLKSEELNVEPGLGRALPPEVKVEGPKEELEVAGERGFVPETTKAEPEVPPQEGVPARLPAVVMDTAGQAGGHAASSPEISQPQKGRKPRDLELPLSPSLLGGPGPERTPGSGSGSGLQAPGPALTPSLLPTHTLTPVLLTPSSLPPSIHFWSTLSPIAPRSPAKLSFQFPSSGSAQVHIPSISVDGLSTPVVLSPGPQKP
As to conditions: protein: recombinant; tags: N-terminal GST; dsDNA, one strand shown. The procedure, abridged: as §1

The target of experiment [3] is T3, GABPA (Homo sapiens, UniProt Q06546 1-454).
T3 sequence: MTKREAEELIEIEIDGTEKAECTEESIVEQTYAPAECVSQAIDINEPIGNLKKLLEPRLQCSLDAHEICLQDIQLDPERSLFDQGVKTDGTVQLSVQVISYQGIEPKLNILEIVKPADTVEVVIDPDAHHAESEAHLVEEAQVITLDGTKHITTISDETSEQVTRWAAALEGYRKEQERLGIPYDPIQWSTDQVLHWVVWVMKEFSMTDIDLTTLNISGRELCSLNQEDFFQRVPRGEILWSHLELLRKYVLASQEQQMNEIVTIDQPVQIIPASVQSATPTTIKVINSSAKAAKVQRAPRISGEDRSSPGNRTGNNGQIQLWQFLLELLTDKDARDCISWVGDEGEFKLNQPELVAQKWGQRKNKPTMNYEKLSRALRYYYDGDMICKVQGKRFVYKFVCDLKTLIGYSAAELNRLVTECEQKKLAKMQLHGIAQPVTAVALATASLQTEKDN
As to conditions: protein: recombinant; tags: N-terminal GST; dsDNA, one strand shown. The procedure, abridged: as §1

Experiment [4] addresses T4, ERG (Homo sapiens, UniProt P11308 1-479).
T4 sequence: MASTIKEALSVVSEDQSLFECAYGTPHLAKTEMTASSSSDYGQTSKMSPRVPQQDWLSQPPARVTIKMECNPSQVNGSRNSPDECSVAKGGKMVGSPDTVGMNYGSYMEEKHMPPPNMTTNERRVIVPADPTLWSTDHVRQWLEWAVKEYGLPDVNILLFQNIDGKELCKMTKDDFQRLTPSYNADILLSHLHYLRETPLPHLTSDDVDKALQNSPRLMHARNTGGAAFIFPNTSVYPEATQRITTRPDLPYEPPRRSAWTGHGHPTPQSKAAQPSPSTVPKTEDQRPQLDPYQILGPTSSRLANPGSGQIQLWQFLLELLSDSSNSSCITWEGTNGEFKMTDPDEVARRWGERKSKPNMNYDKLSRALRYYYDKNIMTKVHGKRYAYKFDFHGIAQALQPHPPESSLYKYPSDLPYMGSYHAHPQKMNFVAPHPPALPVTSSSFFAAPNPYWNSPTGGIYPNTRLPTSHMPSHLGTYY
The following applies: protein: recombinant; tags: N-terminal GST; dsDNA, one strand shown. The procedure, abridged:
as §1

In experiment [5] the target is ELF1 (Homo sapiens, UniProt P32519 1-619). As to conditions: protein: recombinant; tags: N-terminal GST; dsDNA, one strand shown. The procedure, abridged:
as §1

The target in experiment [6] is T5, EHF (Homo sapiens, UniProt Q9NZC4 1-300).
T5 sequence: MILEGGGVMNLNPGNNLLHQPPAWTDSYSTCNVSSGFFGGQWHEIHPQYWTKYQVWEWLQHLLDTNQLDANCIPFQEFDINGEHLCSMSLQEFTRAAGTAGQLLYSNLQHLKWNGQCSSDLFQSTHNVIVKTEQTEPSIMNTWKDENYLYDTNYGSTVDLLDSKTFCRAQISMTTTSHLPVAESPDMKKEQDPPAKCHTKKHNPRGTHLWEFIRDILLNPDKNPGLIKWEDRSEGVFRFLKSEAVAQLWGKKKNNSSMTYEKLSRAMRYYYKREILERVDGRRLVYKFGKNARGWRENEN
The following applies: protein: recombinant; tags: N-terminal GST; dsDNA, one strand shown. Summed up: as §1

For experiment [7], the target named is SPI1 (Homo sapiens, UniProt P17947 1-270). As to conditions: protein: recombinant; tags: N-terminal GST; dsDNA, one strand shown. The procedure, abridged: as §1
The target of experiment [8] is SPIB (Homo sapiens, UniProt Q01892 1-262). The following applies: protein: recombinant; tags: N-terminal GST; dsDNA, one strand shown. The procedure, abridged: as §1
In experiment [9] the target is T6, ELK3 (Homo sapiens, UniProt P41970 1-407).
T6 sequence: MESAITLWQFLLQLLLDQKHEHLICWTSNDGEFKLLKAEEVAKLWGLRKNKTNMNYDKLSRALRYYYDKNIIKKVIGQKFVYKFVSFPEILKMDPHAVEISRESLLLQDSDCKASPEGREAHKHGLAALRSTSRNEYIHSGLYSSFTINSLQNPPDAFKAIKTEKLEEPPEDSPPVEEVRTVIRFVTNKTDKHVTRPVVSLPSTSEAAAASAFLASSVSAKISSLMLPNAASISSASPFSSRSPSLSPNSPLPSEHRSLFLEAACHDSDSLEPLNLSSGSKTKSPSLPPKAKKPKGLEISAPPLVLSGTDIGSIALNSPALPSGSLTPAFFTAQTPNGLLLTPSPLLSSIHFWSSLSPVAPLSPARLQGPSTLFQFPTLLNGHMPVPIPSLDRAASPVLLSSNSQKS
As to conditions: protein: recombinant; tags: N-terminal GST; dsDNA, one strand shown. The procedure, abridged: as §1

Experiment [10] concerns the target T7, FEV (Homo sapiens, UniProt Q99581 1-238).
T7 sequence: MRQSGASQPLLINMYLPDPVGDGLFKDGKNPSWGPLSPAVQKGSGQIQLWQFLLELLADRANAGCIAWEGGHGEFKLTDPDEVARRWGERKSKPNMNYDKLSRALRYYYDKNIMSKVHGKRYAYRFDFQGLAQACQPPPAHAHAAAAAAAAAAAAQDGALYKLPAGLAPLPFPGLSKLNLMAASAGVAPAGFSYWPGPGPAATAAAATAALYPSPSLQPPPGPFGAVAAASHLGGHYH
The following applies: protein: recombinant; tags: N-terminal GST; dsDNA, one strand shown. Summed up: as §1

Experiment [11] addresses ETV5 (Homo sapiens, UniProt P41161 1-510). As to conditions: protein: recombinant; tags: N-terminal GST; dsDNA, one strand shown. The procedure, abridged: as §1
Experiment [12] concerns the target HSF1 (Homo sapiens, UniProt Q00613 1-529). The following applies: protein: recombinant; tags: N-terminal GST; chain copies: 3; dsDNA, one strand shown. Summed up: as §1
In experiment [13] the target is T8, SPIC (Homo sapiens, UniProt Q8N5J4 1-248).
T8 sequence: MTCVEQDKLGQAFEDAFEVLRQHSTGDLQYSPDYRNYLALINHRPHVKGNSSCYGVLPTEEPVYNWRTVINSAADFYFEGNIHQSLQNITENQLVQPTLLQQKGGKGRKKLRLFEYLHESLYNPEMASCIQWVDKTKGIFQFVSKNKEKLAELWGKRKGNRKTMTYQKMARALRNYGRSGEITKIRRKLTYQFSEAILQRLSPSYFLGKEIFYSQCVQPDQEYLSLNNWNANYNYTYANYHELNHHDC
As to conditions: protein: recombinant; tags: N-terminal GST; dsDNA, one strand shown. Summed up:
as §1

Experiment [14] addresses ELF4 (Homo sapiens, UniProt Q99607 1-663). As to conditions: protein: recombinant; tags: N-terminal GST; dsDNA, one strand shown. The procedure, abridged:
as §1

Experiment [15] concerns the target T9, ELK4 (Homo sapiens, UniProt P28324-2 1-405).
T9 sequence: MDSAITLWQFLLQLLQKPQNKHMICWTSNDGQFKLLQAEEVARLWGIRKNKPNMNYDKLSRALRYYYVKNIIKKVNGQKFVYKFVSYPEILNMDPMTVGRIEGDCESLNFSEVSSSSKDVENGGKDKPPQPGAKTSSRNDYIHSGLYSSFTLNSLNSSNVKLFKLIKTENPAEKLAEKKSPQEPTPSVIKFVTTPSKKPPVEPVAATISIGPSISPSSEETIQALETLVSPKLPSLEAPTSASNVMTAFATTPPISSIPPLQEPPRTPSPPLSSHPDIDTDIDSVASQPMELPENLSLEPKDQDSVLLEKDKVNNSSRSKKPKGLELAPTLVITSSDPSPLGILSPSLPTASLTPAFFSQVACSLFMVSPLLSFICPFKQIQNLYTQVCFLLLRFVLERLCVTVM
As to conditions: protein: recombinant; tags: N-terminal GST; dsDNA, one strand shown. The procedure, abridged: as §1

The target in experiment [16] is T10, ETV2 (Homo sapiens, UniProt O00321 1-342).
T10 sequence: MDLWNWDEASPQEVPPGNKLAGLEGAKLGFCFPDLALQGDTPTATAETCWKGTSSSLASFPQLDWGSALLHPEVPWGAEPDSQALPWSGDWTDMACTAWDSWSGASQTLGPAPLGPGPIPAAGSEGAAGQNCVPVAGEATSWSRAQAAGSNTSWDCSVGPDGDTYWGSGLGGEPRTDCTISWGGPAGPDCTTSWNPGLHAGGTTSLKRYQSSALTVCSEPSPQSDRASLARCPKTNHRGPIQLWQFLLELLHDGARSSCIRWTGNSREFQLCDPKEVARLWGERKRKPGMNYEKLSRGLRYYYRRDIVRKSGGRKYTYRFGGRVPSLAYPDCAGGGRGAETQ
The following applies: protein: recombinant; tags: N-terminal GST; dsDNA, one strand shown. Summed up:
as §1

The target in experiment [17] is T11, ELF3 (Homo sapiens, UniProt P78545 1-371).
T11 sequence: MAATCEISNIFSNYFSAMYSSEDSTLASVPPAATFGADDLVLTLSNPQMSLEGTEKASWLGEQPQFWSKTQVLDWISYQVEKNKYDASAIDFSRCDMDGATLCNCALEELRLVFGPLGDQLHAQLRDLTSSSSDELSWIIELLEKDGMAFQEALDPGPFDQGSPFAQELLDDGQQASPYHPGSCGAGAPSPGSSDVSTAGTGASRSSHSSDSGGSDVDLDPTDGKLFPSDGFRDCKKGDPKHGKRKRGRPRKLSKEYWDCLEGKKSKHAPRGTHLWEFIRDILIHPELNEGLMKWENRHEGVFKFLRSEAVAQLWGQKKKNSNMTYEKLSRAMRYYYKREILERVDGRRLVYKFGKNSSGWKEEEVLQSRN
As to conditions: protein: recombinant; tags: N-terminal GST; dsDNA, one strand shown. Summed up:
as §1

For experiment [18], the target named is ETV1 (Homo sapiens, UniProt P50549 1-477). The following applies: protein: recombinant; tags: N-terminal GST; dsDNA, one strand shown. The procedure, abridged:
as §1

Sequence of SPIB (Q01892 whole entry): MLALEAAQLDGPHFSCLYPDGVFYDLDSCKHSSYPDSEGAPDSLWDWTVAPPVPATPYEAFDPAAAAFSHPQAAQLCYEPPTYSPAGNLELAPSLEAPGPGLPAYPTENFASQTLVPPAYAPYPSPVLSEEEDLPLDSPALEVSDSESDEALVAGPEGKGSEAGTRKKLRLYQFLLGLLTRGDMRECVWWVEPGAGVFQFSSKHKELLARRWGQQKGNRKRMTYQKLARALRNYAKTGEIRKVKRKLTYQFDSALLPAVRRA
Sequence of ELF1 (P32519 whole entry): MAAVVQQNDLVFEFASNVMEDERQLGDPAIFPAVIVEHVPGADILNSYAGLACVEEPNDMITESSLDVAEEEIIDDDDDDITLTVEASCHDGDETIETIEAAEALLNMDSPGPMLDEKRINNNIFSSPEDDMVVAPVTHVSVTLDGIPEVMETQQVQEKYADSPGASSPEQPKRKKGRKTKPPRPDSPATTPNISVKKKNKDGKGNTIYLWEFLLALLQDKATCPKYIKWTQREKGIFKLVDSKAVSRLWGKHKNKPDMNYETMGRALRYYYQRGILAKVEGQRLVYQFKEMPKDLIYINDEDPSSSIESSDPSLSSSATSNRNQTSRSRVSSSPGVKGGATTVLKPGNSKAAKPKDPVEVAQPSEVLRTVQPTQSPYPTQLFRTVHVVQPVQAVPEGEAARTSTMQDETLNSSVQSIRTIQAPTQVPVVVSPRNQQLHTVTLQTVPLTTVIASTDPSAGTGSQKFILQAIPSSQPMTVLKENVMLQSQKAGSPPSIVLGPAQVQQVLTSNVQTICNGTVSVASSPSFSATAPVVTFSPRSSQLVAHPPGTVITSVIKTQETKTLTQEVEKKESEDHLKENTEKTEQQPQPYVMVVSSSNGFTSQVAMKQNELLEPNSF
Sequence of ELF4 (Q99607 whole entry): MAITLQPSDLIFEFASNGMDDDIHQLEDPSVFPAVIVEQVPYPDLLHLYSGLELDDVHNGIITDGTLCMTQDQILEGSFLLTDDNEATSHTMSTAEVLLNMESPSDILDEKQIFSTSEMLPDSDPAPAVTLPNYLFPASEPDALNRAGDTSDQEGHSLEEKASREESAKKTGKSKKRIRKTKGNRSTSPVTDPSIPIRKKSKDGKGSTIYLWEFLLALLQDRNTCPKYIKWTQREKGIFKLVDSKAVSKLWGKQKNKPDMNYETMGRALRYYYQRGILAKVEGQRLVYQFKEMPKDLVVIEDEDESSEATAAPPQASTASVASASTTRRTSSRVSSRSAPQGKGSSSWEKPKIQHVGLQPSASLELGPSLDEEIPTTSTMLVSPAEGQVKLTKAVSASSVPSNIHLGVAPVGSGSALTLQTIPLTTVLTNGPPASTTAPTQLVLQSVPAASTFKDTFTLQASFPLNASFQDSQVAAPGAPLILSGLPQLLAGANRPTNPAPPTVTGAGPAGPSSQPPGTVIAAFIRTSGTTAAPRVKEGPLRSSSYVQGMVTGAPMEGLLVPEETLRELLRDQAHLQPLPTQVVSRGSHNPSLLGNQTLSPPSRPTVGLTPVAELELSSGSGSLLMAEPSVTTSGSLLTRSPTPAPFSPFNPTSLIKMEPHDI
Sequence of ETV5 (P41161 whole entry): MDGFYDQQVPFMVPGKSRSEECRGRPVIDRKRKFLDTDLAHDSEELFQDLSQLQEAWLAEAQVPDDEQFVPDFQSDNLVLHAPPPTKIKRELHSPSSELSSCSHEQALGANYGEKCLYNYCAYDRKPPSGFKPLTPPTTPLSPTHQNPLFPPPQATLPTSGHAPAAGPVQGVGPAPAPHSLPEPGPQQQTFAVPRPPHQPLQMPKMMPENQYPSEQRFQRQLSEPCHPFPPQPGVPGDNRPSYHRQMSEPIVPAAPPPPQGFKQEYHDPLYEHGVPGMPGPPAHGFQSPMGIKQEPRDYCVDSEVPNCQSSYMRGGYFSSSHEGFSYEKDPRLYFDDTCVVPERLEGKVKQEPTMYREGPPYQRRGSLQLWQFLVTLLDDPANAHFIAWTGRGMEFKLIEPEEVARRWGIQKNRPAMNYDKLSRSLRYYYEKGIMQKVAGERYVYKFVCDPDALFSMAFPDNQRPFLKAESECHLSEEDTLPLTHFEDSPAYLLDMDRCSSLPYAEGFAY
Sequence of ETV1 (P50549 whole entry): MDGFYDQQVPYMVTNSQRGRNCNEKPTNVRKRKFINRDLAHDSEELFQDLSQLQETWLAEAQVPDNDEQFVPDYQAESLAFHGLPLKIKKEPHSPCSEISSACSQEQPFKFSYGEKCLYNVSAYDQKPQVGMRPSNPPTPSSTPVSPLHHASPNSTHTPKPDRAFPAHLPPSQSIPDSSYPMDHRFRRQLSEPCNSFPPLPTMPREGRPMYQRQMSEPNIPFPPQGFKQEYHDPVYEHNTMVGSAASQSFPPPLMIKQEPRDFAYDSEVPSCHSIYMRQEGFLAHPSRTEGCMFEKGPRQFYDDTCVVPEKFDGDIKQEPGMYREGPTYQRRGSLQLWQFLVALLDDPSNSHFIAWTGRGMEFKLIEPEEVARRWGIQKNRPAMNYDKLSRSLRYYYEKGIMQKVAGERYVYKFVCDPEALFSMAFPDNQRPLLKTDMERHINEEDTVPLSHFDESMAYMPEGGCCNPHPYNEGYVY
Sequence of HSF1 (Q00613 whole entry): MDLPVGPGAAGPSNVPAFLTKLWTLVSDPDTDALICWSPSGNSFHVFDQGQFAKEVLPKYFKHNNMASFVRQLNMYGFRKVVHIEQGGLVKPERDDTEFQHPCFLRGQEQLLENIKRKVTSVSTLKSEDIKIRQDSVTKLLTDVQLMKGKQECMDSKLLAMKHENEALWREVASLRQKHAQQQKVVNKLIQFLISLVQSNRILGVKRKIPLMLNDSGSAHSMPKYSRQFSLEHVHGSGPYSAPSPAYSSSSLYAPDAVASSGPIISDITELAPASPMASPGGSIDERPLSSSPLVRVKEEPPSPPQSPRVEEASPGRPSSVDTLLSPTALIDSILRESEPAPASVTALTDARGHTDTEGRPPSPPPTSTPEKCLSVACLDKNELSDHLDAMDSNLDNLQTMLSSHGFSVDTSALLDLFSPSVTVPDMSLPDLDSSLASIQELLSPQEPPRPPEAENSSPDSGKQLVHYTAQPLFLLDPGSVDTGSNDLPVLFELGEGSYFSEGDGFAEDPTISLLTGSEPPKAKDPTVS

On to GAAGAA, for which the binding signal in experiment [1] was 1.03 fold enrichment (6-mer frequency, TF over GST control); in experiment [2], 1.11 fold enrichment (6-mer frequency, TF over GST control); in experiment [3], 1.14 fold enrichment (6-mer frequency, TF over GST control); in experiment [4], 1.19 fold enrichment (6-mer frequency, TF over GST control); in [5] it was 1.12 fold enrichment (6-mer frequency, TF over GST control); in experiment [6], 1.14 fold enrichment (6-mer frequency, TF over GST control). Moreover, the binding signal was 1.13 fold enrichment (6-mer frequency, TF over GST control) in [7]; 1.03 fold enrichment (6-mer frequency, TF over GST control) in experiment [8]; 1.13 fold enrichment (6-mer frequency, TF over GST control) in experiment [9]; 1.08 fold enrichment (6-mer frequency, TF over GST control) in [10]; 1.16 fold enrichment (6-mer frequency, TF over GST control) in [11]; 1.46 fold enrichment (6-mer frequency, TF over GST control) in experiment [12]. The binding signal in [13] is 1.18 fold enrichment (6-mer frequency, TF over GST control); in experiment [14] it was 1.15 fold enrichment (6-mer frequency, TF over GST control); in experiment [15], 1.17 fold enrichment (6-mer frequency, TF over GST control); in experiment [16], 1.2 fold enrichment (6-mer frequency, TF over GST control); in [17] it was 1.26 fold enrichment (6-mer frequency, TF over GST control); in experiment [18] it was 1.2 fold enrichment (6-mer frequency, TF over GST control).
